Compound activity as filed in PubChem BioAssay.
ALOX12 inh – blocks human arachidonate 12S-lipoxygenase | purified 12hLO, xylenol orange hydroperoxide absorbance | 1.1% of 580,000 active | Potency, µM (titrated, usually from 108 µM), without a hit: top-dose activity change, negative = inhibition, most hits filed as inhibitors | P18054
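Purified human 12hLO at 150 nM in 25 mM Hepes, 0.01% Triton X-100, pH 7.0, preincubated 15 min at room temperature with compound. Reaction started with 40 uM arachidonic acid, 30 min at room temperature. Hydroperoxide measured by Fe-xylenol orange, 573/405 nm absorbance ratio.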
TDP1 cell CPT – DT40-hTDP1 cell growth loss with CPT. 12% of 420,000 active. chicken DT40 Tdp1-/-;hTDP1 cells + 20 nM CPT, ATP luminescence, 48 h. AID 686979. Potency, µM (top dose mostly 46.2 µM), inactives show at the top dose activity change, negative = growth inhibition, most hits filed as inhibitors; also: nearly all actives have a fitted effect of over 55% in size
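Chicken DT40 Tdp1-/- cells stably complemented with human TDP1 were seeded at 400 cells/well in medium containing 20 nM camptothecin, exposed to pin-transferred compounds, and grown at 37 °C for at least 48 hr. Viability was read as ATP luminescence.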
VP16 counter – Gal4-VP16 reporter inhibition counter-screen. AID 2546. Drosophila S2 Gal4-VP16 UAS-luciferase, luminescence, 20 h. 3.5% of 310,000 active. Potency, µM (top dose mostly 53.6 µM), inactives show at the highest dose activity, negative = inhibition, hits mostly inhibitors;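 also: Gal4-VP16 expression switched on by copper sulfate through the metallothionein promoter; nearly all actives have a fitted effect of over 50% in size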
ELG1 repair inh – inhibitors of ELG1-dependent DNA repair in HEK293T cells | HEK293T ELG1-luciferase reporter, luminescence, 16 h; DNA damage induced by 5-fluorouridine | Potency, µM (top dose mostly 46.1 µM), for the others: at the top dose activity change, negative = inhibition, usual class: inhibitors | 2.3% of 330,000 active; also: nearly all actives have a fitted effect of over 55% in size
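Step one: seed 2,000 cells per well. Step two: pin-transfer compound or DMSO alongside 5-fluorouridine. Step three: incubate 16 hr, 37 °C, 5% CO2. Step four: add ONE-Glo, wait 30 min, read luminescence.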
TDP1 cell noCPT – qHTS for Inhibitors of human tyrosyl-DNA phosphodiesterase 1 (TDP1): qHTS in cells in absence of CPT | DT40 Tdp1-/- hTDP1 cells, no CPT, ATP luminescence, 48 h | Potency, µM (doses to about 46.2 µM), for the others: at the top dose activity change, negative = growth inhibition, hits mostly inhibitors | 15% of 420,000 active | AID 686978, 2013; also: nearly all actives have a fitted effect of over 55% in size
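Chicken DT40 Tdp1-/- cells stably complemented with human TDP1 were seeded at 400 cells/well with DMSO in place of 20 nM camptothecin. After compound pinning, cells grew at least 48 hr at 37 °C; viability read by CellTiter-Glo luminescence.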
RORgamma inh – inhibitors of mouse ROR gamma transcriptional activity. Drosophila S2 Gal4-RORgamma UAS-luciferase reporter, 20 h. P51450. 5.4% of 310,000 active. Potency, µM (doses to about 53.6 µM), for the others: at the highest dose activity change, negative = inhibition, usual class: inhibitors; also: nearly all actives have a fitted effect of over 60% in size
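Stable Schneider cell line, Gal4 DNA-binding domain fused to ROR gamma, UAS-luciferase. Cmpd 1 hr RT → CuSO4 700 uM final → 20 hr RT → luciferase reagent 10 min → luminescence.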
* marks the source's active call; other numbers are inactive results; [ ] = another dose, or the depositor's remark. Sampled rows, rich in hits. Any-hit rate of the full collection: about 15%. Calls follow the shape of the dose curve; as a rule, active = well fitted curve in the direction sought with a large enough effect; inconclusive = small, poorly fitted or top-dose-only effect, or another doubt; inactive = no such curve, though single readings can be large; an effect the other way counts as inactive or inconclusive. % is scaled to controls: 0 for no effect and ±100 for the full control effect; potency is read from the fitted curve at half-maximal effect.

Screening NNC(=O)CNC(=O)c1ccccc1F returned ALOX12 inh -4.5%, TDP1 cell CPT -4.4%, VP16 counter 0.8%, ELG1 repair inh -1.5%, TDP1 cell noCPT -7.2% and RORgamma inh inconclusive.
Screening O=C(CSc1ccc2ccccc2n1)N/N=C/c1ccc(O)cc1 returned ALOX12 inh 11.3%, TDP1 cell CPT inconclusive, VP16 counter inconclusive, ELG1 repair inh -8.5%, TDP1 cell noCPT inconclusive and RORgamma inh inconclusive.
For NCC(=O)N1CCC2(CC1)C(=O)NCN2C(=O)c1ccc(Cl)cc1 the results were ALOX12 inh 0.1%[6.33 µM].
For O=C1NC[C@H](c2ccccc2)OC(=O)[C@H](Cc2ccc(F)cc2)C/C=C\C[C@@H]1CC(=O)N(CCO)Cc1ccccc1 the results were ALOX12 inh inconclusive, TDP1 cell CPT 20.6µM*, ELG1 repair inh inconclusive and TDP1 cell noCPT 16.4µM*.
Screening COc1ccc(CCNc2ncnc3c2c(C)c(C)n3CCO)cc1OC returned ALOX12 inh inconclusive, TDP1 cell CPT 20.6µM*, VP16 counter inconclusive, ELG1 repair inh 23.1µM*, TDP1 cell noCPT 8.2µM* and RORgamma inh inconclusive.
For CCCCc1c(-c2ccccc2OC)ncn1Cc1cc(F)cc(F)c1 the results were ALOX12 inh -6.3%.
For CCN1CCC(N(Cc2ccc3c(c2)OCO3)C(=O)Nc2cc(F)ccc2F)CC1 the results were ALOX12 inh -0.5%, TDP1 cell CPT -28.3% and TDP1 cell noCPT inconclusive.
Cc1cccc(N2C(=O)N(Cc3ccc(C(C)(C)C)cc3)c3ccccc3S2(=O)=O)c1 was read as ALOX12 inh -13.7%, TDP1 cell CPT inconclusive and TDP1 cell noCPT 20.6µM*.
Screening CCOc1ccc(N(CC(=O)NC2CCCCC2C)S(=O)(=O)c2c(C)noc2C)cc1 (stereo not given) returned ALOX12 inh -12.8%, TDP1 cell CPT inconclusive, VP16 counter -3.5%, ELG1 repair inh -1.1%, TDP1 cell noCPT -1.8% and RORgamma inh -3.4%.
For Cc1cc(NC(=O)Cn2c(=O)oc3cc(S(=O)(=O)N4CCCC4)ccc32)ccc1Br the results were ALOX12 inh 4.0%, TDP1 cell CPT 20.6µM* and TDP1 cell noCPT 14.6µM*.
Screening CCCCNC(=O)C1(C)CCC(=O)N1CCOc1ccccc1 (stereo not given) returned ALOX12 inh -0.4%, TDP1 cell CPT -4.0% and TDP1 cell noCPT 0.7%.
`Cc1ccn(CC(=O)N/N=C/c2cc([N+](=O)[O-])ccc2O)n1` gave ALOX12 inh -1.0%, TDP1 cell CPT inconclusive, VP16 counter 8.91µM*, ELG1 repair inh inconclusive, TDP1 cell noCPT inconclusive and RORgamma inh inconclusive.
Cc1ccc2c(c1)-c1c(cnn1CC(=O)N1CCN(c3cc(Cl)ccc3C)CC1)CO2 was read as ALOX12 inh -15.9%, TDP1 cell CPT inconclusive and TDP1 cell noCPT inconclusive.
O=c1cc(-c2ccccc2O)oc2c(O)c(O)ccc12 was read as TDP1 cell CPT 23.7µM*, VP16 counter 2.9%, TDP1 cell noCPT 29.9µM* and RORgamma inh -24.0%.
For O=S(=O)(c1cccs1)N1CCN(c2ccccc2Cl)CC1 the results were ALOX12 inh 305.8%, TDP1 cell CPT inconclusive and TDP1 cell noCPT inconclusive.
`Cc1ccc(C)c(NC(=O)C(Sc2ccc(S(=O)(=O)N3CCCC3)cn2)c2ccccc2)c1` (stereo not given) gave ALOX12 inh -15.9%.
For NC(C(=O)O)[C@@H]1CC(Cl)=NO1 (stereo not given in full) the results were VP16 counter -6.4% and RORgamma inh -4.6%.
Screening COc1ccc(NC(=O)CN(C)C(=O)c2cc(-c3ccc(OC)cc3)nc3ccccc23)cc1 returned ALOX12 inh -15.6%, TDP1 cell CPT inconclusive, ELG1 repair inh inconclusive and TDP1 cell noCPT inconclusive.
